Reference: PubChem BioAssay AID1259374 (The Scripps Research Institute Molecular Screening Center, 2018)
Hit rate of the full screen: of about 650,000 compounds, about 5,900 (0.91%) were called active. Only a selection was taken, and actives are over-represented in it overall. Unmarked numbers belong to inactive results. Cut-off read from the data, not from the text of the source: active = inhibition above about 50%; inactive = the rest.

target: Microphthalmia-associated transcription factor (Homo sapiens) (UniProt O75030); test: MITF inhibitors, primary screen, biochemical, AlphaScreen, human (AID 1259374); conditions: AlphaScreen MITF homodimerization, bead proximity signal; at 2.6 µM; stronger effect = higher value;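 note: 0% = vehicle wells with protein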
Sequence (O75030 whole entry, looked up): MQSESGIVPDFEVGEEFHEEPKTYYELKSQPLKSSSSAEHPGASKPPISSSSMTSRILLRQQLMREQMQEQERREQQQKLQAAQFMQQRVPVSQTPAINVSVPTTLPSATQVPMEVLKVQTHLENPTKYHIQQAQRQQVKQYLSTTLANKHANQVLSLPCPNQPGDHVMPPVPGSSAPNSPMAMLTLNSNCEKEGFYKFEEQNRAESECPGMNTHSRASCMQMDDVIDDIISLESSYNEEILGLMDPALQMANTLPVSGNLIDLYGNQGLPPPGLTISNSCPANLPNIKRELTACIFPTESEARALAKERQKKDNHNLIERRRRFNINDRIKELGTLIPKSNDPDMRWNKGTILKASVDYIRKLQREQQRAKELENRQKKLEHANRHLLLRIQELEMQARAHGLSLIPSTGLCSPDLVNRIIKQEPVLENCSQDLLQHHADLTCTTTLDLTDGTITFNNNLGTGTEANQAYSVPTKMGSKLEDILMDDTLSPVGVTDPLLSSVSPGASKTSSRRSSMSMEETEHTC

SMILES	inhibition
COc1cc(C(=O)Nc2cnc(NC(=O)c3ccccc3)cc2C)cc(OC)c1OC	12.9%
NCC1CCN(Cc2ccccc2Cl)CC1	21.9%
COc1ccc(-c2nc3ccccc3[nH]2)cc1OC	10.1%
COc1ccc(C2=N/C(=C\c3ccco3)C(=O)O2)cc1OC	14.6%
Cc1nn(-c2ccccn2)c2c1C(=O)/C(=C\Nc1cccc([N+](=O)[O-])c1)CC2	-6.22%
COc1cccc(CN2CCC(C(=O)NCCc3ccccc3)CC2)c1	54.9% (active)
Cc1cc(NC(=O)/C=C/C(=O)N(CC(=O)NC2CCCC2)c2ccc(F)cc2)no1	75% (active)
O=C(Nc1nccs1)C(c1ccccc1)c1ccccc1	-0.78%
CN1CCN(c2ncnc3c2cnn3-c2ccc(Cl)c(Cl)c2)CC1	10.1%
O=C1OC(c2ccccc2Cl)=N/C1=C\c1ccccc1[N+](=O)[O-]	-1.22%
CC1CCN(c2cc(NCC(=O)O)c3c4c(onc24)-c2ccccc2C3=O)CC1	51.3% (active)
O=C(N/N=C/c1ccccc1Cl)C(=O)N/N=C/c1ccccc1Cl	17.2%
Clc1cc(Cl)c(OCCOc2ccccc2)c(/C=N/n2cnnc2)c1	-17.6%
COc1ccc(N(C(=O)Cc2nc(N)n[nH]2)C2(C(=O)Nc3ccccc3)CCCCC2)cc1	-1.47%
O=C(NN1CCOCC1)c1cccc(F)c1	0.76%
CCNc1cc(Nc2ccccc2)c2c3c(onc13)-c1ccccc1C2=O	15.1%
CCCOc1ccc(C2C(=O)N(C3CCCCCC3)CC(=O)N2CC2COc3ccccc3O2)cc1OC (configuration not stated)	14.9%
Cc1ccc(Cl)c(OCCn2cnc3ccccc3c2=O)c1	10.1%
C=CCOc1ccc(C2Nc3ccccc3-c3nnc(SC)nc3O2)cc1 (configuration not stated)	3.95%
COc1ccc(CN2CCN(Cc3cc(OC)ccc3OC)CC2)cc1	76.4% (active)
Cc1ccc(-c2n[nH]c(CNC(=O)c3cnccn3)n2)cc1	1.68%
c1ccc(CCCCNc2nccc(Nc3ccncn3)n2)cc1	61.3% (active)
NC(=O)c1ccccc1NC(=O)CCl	0.34%
CCc1ccc(C(=O)N2CCN3C(=O)[C@H](CO)NC(=O)[C@H]3C2)cc1	-8.93%

SMILES	inhibition
CC(=O)NC(CC(C)C)C(=O)NC(C(=O)OCc1ccccc1)C(C)C (configuration not stated)	11.1%
Cc1cc(C)n2c(SCc3nc4sc(C)c(C)c4c(=O)[nH]3)nnc2n1	7.98%
O=C1CCN(Cc2cccnc2)CCN1Cc1c(F)cc(F)cc1F	10.8%
c1ccc(OCCCCn2nnc(-c3ccncc3)n2)cc1	10.3%
COc1cc(CN2CCC(N3CCC(C(=O)NCC4CCCO4)CC3)CC2)cc(OC)c1 (configuration not stated)	6.5%
CCNCc1ccc(OCC(=O)Nc2ccc(OC)cc2)c(OC)c1	-12.6%
COc1c(S(=O)(=O)N2CCN(Cc3ccccc3)CC2)ccc(Cl)c1Cl	-5.29%
Cc1ccc(C)c(N2CCN(Cc3nnnn3Cc3ccc(F)cc3)CC2)c1	13.1%
COc1cc(CN(CCCN(C)C)CCCN(C)C)cc(OC)c1	45.5%
CCOC(=O)c1ccc2c(c1)nc(C(C)C)n2CC	29.7%
C=CCn1c(SCC(=O)Nc2nc3ccccc3s2)nc(O)cc1=O	67% (active)
CC1C2Oc3ccccc3C1Oc1ccccc12 (configuration not stated)	4.85%
Clc1ccc(CN2CCN(CC3CC=CCC3)CC2)cc1 (configuration not stated)	78.5% (active)
Cc1nc2sc(C(c3ccccc3Cl)N3CCC4(CC3)OCCO4)c(O)n2n1 (configuration not stated)	60% (active)
CCCS(=O)(=O)N1CCC(O)(c2cccnc2)CC1	13.4%
COc1ccc(-c2nnn(CC(=O)NCc3ccc(C)cc3)n2)cc1OC	16.6%
CCCN1CCc2nc(NC(=O)COc3ccc(Cl)cc3Cl)sc2C1	4.61%
CCN1CCN(CC(=O)N/N=C/c2cccc(Cl)c2)CC1	57.4% (active)
COCc1nc2ccccc2n1CCc1noc(-c2cccs2)n1	8.99%
CCc1ccc(N=c2oc3c(C)ncc(CO)c3cc2C(N)=S)cc1	3.64%
CCCCC(=O)NCc1ccc(F)cc1	56.8% (active)
COc1ccc2nc(N3CCN(CCNC(=O)c4ccco4)CC3)sc2c1	-9.88%
CCOC(=O)N1CCC(N(CCN(C)C)C(=S)Nc2cccc(F)c2)CC1	-2.5%
